Structures are written as SMILES. Records with an inconclusive call do not appear. Entries that show only a call come without a potency. The source made the active and inactive calls. Calls follow the shape of the dose curve; as a rule, active = well fitted cell-killing curve with a large enough effect; inconclusive = small, poorly fitted or top-dose-only effect; inactive = no such curve, though single readings can be large or run the other way.
Potency is read from the fitted curve at half-maximal effect.

This test can be described thus: qHTS of pediatric cancer cell lines to identify multiple opportunities for drug repurposing: Primary screen for MG 63 (6-TG R) cells (AID 1347105). Also: nearly all actives have a fitted effect of over 50% in size. Conditions: MG 63 (6-TG R) viability, CellTiter-Glo, 48 h; series mostly up to 46 µM. An excerpt: Drug repurposing or repositioning has been offered as a strategy for drug development in oncology programs. This approach has special potential for childhood cancers and other rare or orphan diseases, where the expected return on new drug development has been a disincentive to pharmaceuticals. […] In this project we exploit the poly-pharmacology of drugs to discover new indications via phenotypic screening of a panel of 19 well-characterized cell lines derived from solid tumors seen in children and adolescents. The goal is to identify approved drugs with previously unrecognized anticancer properties that has the potential to reveal new mechanisms and biological processes involved in carcinogenesis or drug resistance. We employed a titration-based paradigm (quantitative high-throughput screening or qHTS), where all compounds were tested at multiple concentrations for their effect on cell viability. Concentration-response curves (CRCs) were derived directly from the primary screen, and both potency and efficacy values were used to identify compounds with robust bioactivity profiles. We screened the NIH Chemical Genomics Center (NCGC) Pharmaceutical Collection (NPC) and Mechanism Interrogation Plate (MIPE) small molecule collections of approved and investigational compounds against these cell lines; and measured metabolically active cells after 48 hours of compound treatment as a proxy for cell viability. […] Assay Submitter: Nathalia J. Martinez, National Center for Advancing Translational Sciences, National Institutes of Health, Rockville, MD, USA; email: natalia.martinez@nih.gov Shen, M et al. Quantitative high-throughput phenotypic screening of pediatric cancer cell lines identifies multiple opportunities for drug repurposing. Oncotarget 2017 Dec 19;9(4):4758-4772. PMID 29435139.
The cells were obtained from University of North Carolina (UNC), Pediatric Preclinical Testing Program (PPT), and Coriell Institute (CI). qHTS cell viability assay: Cells were assayed in growth media at a density of 500-1,000 cells/well. Five microliters of cells were dispensed into 1,536-well, white, solid-bottom, TC-treated plates (Greiner Bio One) using a multidrop dispenser and incubated at 37 degrees C, 5% CO2, under a humidified atmosphere for 5 hours. Twenty-three nanoliters of compounds and controls (neutral control DMSO or positive control bortezomib at final concentration of 2.3 µM) were subsequently transferred by Kalypsys pintool. For primary screens, the MIPE collection was tested at 11-point dilutions (final concentrations range from 0.78 nM to 46 µM) and the NPC collection at 8-point dilutions (final concentrations range from 0.59 nM to 46 µM). Compounds tested in follow-up screens were assayed at 11-point dilutions. Cells were incubated for 48 hours, followed by addition of 3 µL of CellTiter-Glo (Promega). After a 15 min incubation at room temperature, samples were analyzed for luminescence intensity using a ViewLux High-throughput CCD imager equipped with clear filters.
Turning to `C=CC(=O)N1CCc2ccc(-n3c(=O)ccc4cnc5ccc(-c6cnn(C)c6)cc5c43)cc21`, the Potency is 2.96 µM (active).

Take `Nc1ccn(C[C@@H](CO)OCP(=O)(O)O)c(=O)n1`: the Potency entry is “inactive”. Still for that read-out and setting: the same measure for `N#CC(=C(O)c1ccc(Cl)cc1Cl)c1nc2cc(Cl)ccc2c(=O)[nH]1`: “inactive”; for `CCCCC(=O)O[C@]1(C(=O)CO)[C@@H](C)C[C@H]2[C@@H]3CCC4=CC(=O)C=C[C@]4(C)[C@@]3(F)[C@@H](O)C[C@@]21C`: “inactive”; for `COC(=O)[C@H](CCCN=C(N)N)NS(=O)(=O)c1ccc(C)cc1`: “inactive”. The same measure, in the same setting: the figure for `CC(=O)[C@]1(O)Cc2c(O)c3c(c(O)c2[C@@H](O[C@H]2C[C@H](N)[C@@H](O)[C@H](C)O2)C1)C(=O)c1ccccc1C3=O` is 0.235 µM (active); for `NC[C@H]1O[C@H](O[C@H]2[C@@H](O)[C@@H](O[C@H]3O[C@H](CO)[C@@H](O)[C@H](N)[C@@H]3O)[C@H](N)C[C@@H]2N)[C@H](N)C[C@H]1O` it is “inactive”; for `CC(C)(O)Cn1c(NC(=O)c2ccc(-c3cn[nH]c3)s2)nc2cc(CN3CCOCC3)ccc21` it is 3.72 µM (active). Same read-out and setting: the figure for `CCN(CC)Cc1ccc2cc(COC(=O)Nc3ccc(C(=O)NO)cc3)ccc2c1` is 4.69 µM (active); for `O=C(C=CC#Cc1cccc(NS(=O)(=O)c2ccccc2)c1)NO` it is 5.9 µM (active); for `CN(N=O)C(=O)N[C@H]1C(O)OC(CO)[C@@H](O)[C@H]1O` (stereo not given in full) it is “inactive”. `CN[C@@H]1C[C@H]2O[C@@](C)([C@H]1OC)n1c3ccccc3c3c4c(c5c6ccccc6n2c5c31)C(=O)N[C@H]4O`: the Potency is 0.187 µM (active). Take `CCOC(=O)N1CCN([N+]([O-])=NOc2ccc([N+](=O)[O-])cc2[N+](=O)[O-])CC1`: the Potency was 18.7 µM (active). `Nc1cccc2c1C(=O)N(C1CCC(=O)NC1=O)C2=O` (stereo not given): the Potency entry is “inactive”. The same measure, in the same setting: the entry for `c1ccc2c(Oc3nc(Nc4ccc(N5CCOCC5)cc4)c4ncn(C5CCCCC5)c4n3)cccc2c1` is “inactive”; for `CC(C)(C)[N+]([O-])=Cc1ccc(S(=O)(=O)O)cc1S(=O)(=O)O` it is “inactive”; for `C[C@@H]1[C@H](C)CC[C@]2(C(=O)O)CC[C@]3(C)C(=CC[C@@H]4[C@@]5(C)C[C@@H](O)[C@H](O)[C@@](C)(CO)[C@H]5CC[C@]43C)[C@@H]12` it is “inactive”. The same measure, in the same setting: the entry for `CCCCOc1ccc(C(=O)Nc2ccc(F)cc2F)cc1` is “inactive”; for `CC(=O)C1=C(O)C=C2Oc3c(C(C)=O)c(O)c(C)c(O)c3C2(C)C1=O` (stereo not given) it is “inactive”; for `O=C(C[C@@H]1CC=CCCC(=O)O[C@H](c2ccccc2)CNC1=O)NCc1ccc(Cl)cc1` it is “inactive”. On to `C[C@H](O)[C@@H]1C(=O)N2C(C(=O)O)=C(S[C@@H]3CN[C@H](CNS(N)(=O)=O)C3)[C@@H](C)[C@@H]12`, for which the Potency result was “inactive”. Turning to `CC(=O)NC(CS)C(=O)O` (stereo not given), the Potency result is “inactive”.

As for `COc1ccc(S(=O)(=O)Nc2cc(-c3c(O)ccc4ccccc34)c(O)c3ccccc23)cc1`, the Potency is 18.7 µM (active). `O=c1c(O)c(-c2ccc(O)c(O)c2)oc2cc(O)ccc12`: the Potency result was “inactive”. Same read-out and setting: the entry for `C[C@H]1COc2c(N3CCN(C)CC3)c(F)cc3c(=O)c(C(=O)O)cn1c23` is “inactive”; for `CCCc1nc(C(C)(C)O)c(C(=O)O)n1Cc1ccc(-c2ccccc2-c2nn[nH]n2)cc1` it is “inactive”.

With `CCN1CCN(C(=O)N[C@H](C(=O)N[C@@H]2C(=O)N3C(C(=O)O)=C(CSc4nnnn4C)CS[C@@H]23)c2ccc(O)cc2)C(=O)C1=O`, the activity change, negative = cytotoxic was 4.31% [at 9.22 µM] (inactive).

On to `C#C[C@]1(O)CC[C@@H]2[C@@H]3CCc4cc(O)ccc4[C@H]3CC[C@@]21C`, for which the Potency is 23.5 µM (active).

With `C=C1C(=O)O[C@H]2[C@@H]1CCC(C)=CCC[C@@]1(C)O[C@@H]21`, the Potency is 9.35 µM (active). Still for that read-out and setting: the same measure for `COc1ccc(Nc2cc(-c3cnc(N)nc3)nc(N3CCOCC3)n2)cn1`: 3.72 µM (active). The same measure, in the same setting: the entry for `C[C@H]1C[C@H]2[C@@H]3CCC4=CC(=O)C=C[C@]4(C)[C@@H]3C(=O)C[C@]2(C)[C@@]1(O)C(=O)CO` is “inactive”; for `Cc1cn([C@@H]2O[C@H](CO)[C@@H](O)[C@H]2F)c(=O)[nH]c1=O` it is “inactive”.

On to `O=C(NCc1ccccc1)[C@H](Cc1ccccc1)NC(=O)[C@@H]1O[C@@H]1C(=O)NCCc1ccc(O)cc1`, for which the Potency result is “inactive”. Still for that read-out and setting: the same measure for `Nc1nc(=O)n([C@H]2C[C@H](O)[C@@H](CO)O2)cc1F`: “inactive”. `CC(=O)NCC(=O)N1[C@H]2CC[C@H]1c1cc(Nc3ncc(C(F)(F)F)c(NC4CCC4)n3)ccc12`: the Potency was 2.35 µM (active). Same read-out and setting: the entry for `NC(=O)c1ncn([C@@H]2O[C@H](CO)[C@@H](O)[C@@H]2O)c1N` is “inactive”; for `Cc1onc(-c2ccccc2)c1C(=O)N[C@@H]1C(=O)N2[C@@H](C(=O)O)C(C)(C)S[C@@H]12` it is “inactive”. Regarding `Oc1cc(-c2nc(-c3ccccc3)[nH]c2-c2ccncc2)ccc1Cl`, the Potency was 11.8 µM (active). For the compound `C[C@](Cc1c[nH]c2ccccc12)(NC(=O)OC1C2CC3CC(C2)CC1C3)C(=O)NC[C@H](NC(=O)CCC(=O)O)c1ccccc1` (stereo not given in full), the Potency entry was “inactive”.

For the compound `NC(=O)c1cccc(-c2cccc(OC(=O)NC3CCCCC3)c2)c1`, the Potency entry was “inactive”.

The values above are taken from PubChem BioAssay (NCATS).
